# From PubChem
# A selection: hits, their analogues and other compounds. The true share with any hit is near 19%.
# Giardia killer: Giardia lamblia killing; Giardia lamblia trophozoite viability; activity change, % at 7.66 µM, hits read low; 340,000 tested, 0.15% active; AID 540267; in the data active means activity change below about -80%; inconclusive means between about -30% and that limit;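 further: parasites exposed to compound for two days anaerobically before the ATP read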
#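 Viability, read as ATP luminescence: trophozoites at 100 cells/well, compound added, 48 hrs anaerobic at 37 deg C, then 15-30 min room-temperature development before reading.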
# TDP1 cell noCPT: qHTS for Inhibitors of human tyrosyl-DNA phosphodiesterase 1 (TDP1): qHTS in cells in absence of CPT; DT40 Tdp1-/- hTDP1 cells, no CPT, ATP luminescence, 48 h; Potency, µM (top dose mostly 46.2 µM), inactives show at the top dose activity change, negative = growth inhibition, actives largely listed as inhibitors; 420,000 tested, 15% active; AID 686978, 2013; further: potency means the concentration at half of the fitted maximal effect; nearly all actives have a fitted effect of over 55% in size
#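 Growth kinetics read by CellTiter-Glo luminescence after ≥48 hr at 37 °C. Cells: DT40 Tdp1-/- stably carrying human TDP1, 400 per well, compound exposure in the absence of CPT (DMSO vehicle).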
# IL-1B inflam inh: inflammasome signaling inhibition, IL-1 beta readout. AID 743279. activity change, % at 57.5 µM. THP-1 LPS/ATP IL-1B secretion, AlphaLISA, 16 h; active compounds read low. 360,000 tested, 4.7% active; in the data active means activity change below about -50%; inconclusive means mostly about -30% to -49%
#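 THP-1 cells pretreated 1 hr with compounds (up to 57.5 uM final), then stimulated with LPS (250 ng/mL final) plus ATP (1.25 mM final); secreted IL-1B measured by AlphaLISA after 16 hr, decreased signal indicating inhibition.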
# DT40 TDP1 CPT: DT40-hTDP1 cell growth loss with CPT | Potency, µM (doses to about 46.2 µM), inactives show at the top dose activity change, negative = growth inhibition, most hits filed as inhibitors | 420,000 tested, 12% active | AID 686979 | chicken DT40 Tdp1-/-;hTDP1 cells + 20 nM CPT, ATP luminescence, 48 h; further: potency means the concentration at half of the fitted maximal effect; nearly all actives have a fitted effect of over 55% in size
#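 Chicken DT40 Tdp1-/- cells complemented with human TDP1, 400 cells/well, exposed to compounds plus 20 nM camptothecin for at least 48 h at 37 C; viability read as ATP content by CellTiter-Glo luminescence.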
# TDP1 inh: inhibitors of human tyrosyl-DNA phosphodiesterase TDP1. recombinant TDP1, AlphaScreen DNA substrate cleavage. Potency, µM (highest dose often 130 µM), for inactives: top-dose activity change, negative = inhibition, usual class: inhibitors. 350,000 tested, 0.28% active. AID 485290; further: potency means the concentration at half of the fitted maximal effect; nearly all actives have a fitted effect of over 40% in size
# Target sequence (Q9NUW8 whole entry, looked up): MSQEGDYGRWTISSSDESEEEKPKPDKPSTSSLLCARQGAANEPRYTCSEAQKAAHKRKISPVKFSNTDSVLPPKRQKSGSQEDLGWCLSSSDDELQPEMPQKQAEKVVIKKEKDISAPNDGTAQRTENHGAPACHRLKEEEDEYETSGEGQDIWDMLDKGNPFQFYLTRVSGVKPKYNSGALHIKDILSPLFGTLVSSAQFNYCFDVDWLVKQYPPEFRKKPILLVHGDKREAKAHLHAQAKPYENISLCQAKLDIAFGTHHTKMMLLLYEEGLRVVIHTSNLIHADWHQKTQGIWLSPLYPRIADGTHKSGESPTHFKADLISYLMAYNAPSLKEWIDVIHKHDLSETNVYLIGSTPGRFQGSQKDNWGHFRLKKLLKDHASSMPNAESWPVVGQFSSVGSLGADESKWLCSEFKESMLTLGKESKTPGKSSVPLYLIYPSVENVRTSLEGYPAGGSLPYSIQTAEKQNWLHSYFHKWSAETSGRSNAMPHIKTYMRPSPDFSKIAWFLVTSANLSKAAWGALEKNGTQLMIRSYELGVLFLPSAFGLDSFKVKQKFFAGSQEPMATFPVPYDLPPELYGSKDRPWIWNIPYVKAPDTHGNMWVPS
#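 Recombinant E. coli-expressed Tdp1 (1 nM) preincubated with compound 15 min at RT, then 5'-biotin/3'-phosphotyrosine-FITC DNA substrate (15 nM) added for 5 min. AlphaScreen beads (10 ug/ml) added, 10 min RT; tyrosine-FITC cleavage read as signal loss.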
# ELG1 DNA repair: inhibitors of ELG1-dependent DNA repair in HEK293T cells; Potency, µM (top dose mostly 46.1 µM), for the others: at the top dose activity change, negative = inhibition, actives largely listed as inhibitors; HEK293T ELG1-luciferase reporter, luminescence, 16 h; DNA damage induced by 5-fluorouridine; 330,000 tested, 2.3% active; further: potency means the concentration at half of the fitted maximal effect; nearly all actives have a fitted effect of over 55% in size
#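 5-Fluorouridine DNA damage + compound/DMSO, 2,000 cells/well, 16 h, 37 °C/5% CO2. ONE-Glo, 30 min RT, luminescence. Readout = decrease in reporter signal.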
# * hit, by the source's call; ? = inconclusive; · = no result shown; [ ] = remark or other dose. Unless noted, the call rests on the fitted dose curve; in most records, active means well fitted curve in the direction sought with a large enough effect; inconclusive means small, poorly fitted or top-dose-only effect, or another doubt; inactive means no such curve, though single readings can be large; an effect the other way counts as inactive or inconclusive. On the % scale 0 is the no-effect control and ±100 the full control effect.
SMILES,Giardia killer,TDP1 cell noCPT,IL-1B inflam inh,DT40 TDP1 CPT,TDP1 inh,ELG1 DNA repair
Cc1cc(C)cc(Cn2c(C)c(C(=O)N(C)Cc3ccc(F)cc3)sc2=O)c1,·,?,-28,?,·,·
CCN1CCN(CCCNC(=O)CCC(=O)N2CCOc3ccccc32)CC1,-4,-2%,-10,-6%,·,3%
Cc1ccc(NC(=O)c2cc(=O)[nH]c3ccccc23)cc1C,-13,-7%,21,-12%,0%,15%
CCCN1CCC2(CC1)C(C#N)=C(N)Oc1c2sc2nc(C)cc(C)c12,12,?,-3,?,6%,3%
Nn1cnnc1N/N=C/c1cc(Br)cc(Br)c1O,4,?,-67*,?,13%,-19%
C/C(CC(=O)Nc1ccc(Cl)cc1)=N\NC(=O)C(=O)N1CCCCC1,-10,-3%,12,7%,1%,?
C=CCn1c(SCc2cccc(OC)c2)nnc1-c1ccncc1,-5,?,-9,-20%,7%,-15%
COc1ccccc1NC(=O)COC(=O)CN1C(=O)C(=O)c2ccccc21,13,?,-10,8.2µM*,0%,17%
CN(C)CCNc1ccc(CO)c2oc3ccc(O)cc3c(=O)c12,-14,0.65µM*,-98*,0.13µM*,·,·
Cc1cc(N2C(=O)C3C4c5ccccc5C(c5ccccc54)C3C2=O)no1 (stereo unspecified),24,10µM*,16,12µM*,-4%,?
COc1cc(OC)cc(C(=O)NCC(=O)OCC(=O)/C=C2/N(C)c3ccccc3C2(C)C)c1,-14,16µM*,-60*,?,9%,5%
Nc1c(C(=O)Nc2ccccc2)c2nc3ccccc3nc2n1-c1ccc(O)cc1,-15,2.1µM*,0,10µM*,·,?
CCCCNC(=O)C1(C)CCN1C(=O)c1ccc(F)c(C)c1 (stereo unspecified),·,?,-3,-28%,·,·
N#CC(c1ccc([N+](=O)[O-])cc1)C(CC(=O)c1ccccc1)c1ccccc1 (stereo unspecified),-2,16µM*,?,?,·,·
Cc1ccccc1-c1nc(CN2CCC(C(=O)O)CC2)c(C)o1,-9,-7%,-7,6%,0%,7%
CN1CCN(c2ccccc2NC(=O)c2ccc(-c3ccc(Br)cc3)o2)CC1,4,3.3µM*,29,3.3µM*,5%,?
O=C1C2=C(Nc3ccccc3SC2c2ccco2)c2ccccc21 (stereo unspecified),-10,?,-15,-11%,11%,21%
COc1ccccc1C(=O)Nc1ccc(N2CCN(C(C)=O)CC2)cc1,-16,-7%,-56*,3%,2%,5%
COc1ccc(Cl)cc1NC(=O)C1CCN(S(C)(=O)=O)CC1,12,9%,-2,1%,·,5%
CCOc1ccccc1N1CCN(C2=C(NS(=O)(=O)c3cccs3)C(=O)c3ccccc3C2=O)CC1,4,26µM*,-29,?,14%,23µM*
COc1cc(O)ccc1-c1nc2ccc(Br)cn2c1Nc1ccccc1C,·,9.2µM*,·,21µM*,10%,·
COc1ccc(-c2c3c(=O)n(C)c(=O)n(C)c3cn2-c2ccccc2O)cc1,-8,-27%,40,?,·,-11%
O=C(N/N=C1\CC(c2ccccc2)Oc2ccccc21)c1cccnc1 (stereo unspecified),-5,21µM*,67,?,8%,?
NS(=O)(=O)c1ccc(CCNC(=O)c2cc(S(=O)(=O)N3CCCCC3)ccc2Cl)cc1,·,-26%,14,-12%,·,·
COc1cc(C(=O)Nc2ccccc2OCc2cc(=O)n3c(C)csc3n2)cc(OC)c1OC,·,-28%,·,-24%,-4%,·
SMILES,Giardia killer,TDP1 cell noCPT,IL-1B inflam inh,DT40 TDP1 CPT,TDP1 inh,ELG1 DNA repair
NC(C(=O)O)c1nn[nH]n1 (stereo unspecified),-15,·,·,·,-4%,·
CCOC(=O)Cc1csc(N/N=C/c2ccccc2)n1,0,?,-2,?,3%,?
CCSc1nnc(C(C)NS(=O)(=O)c2cccc(Cl)c2C)n1C (stereo unspecified),·,-1%,·,-1%[9.04 µM],·,·
COc1ccc2[nH]c3c(c2c1)CCNC3C1CC=C(C)CC1 (stereo unspecified),10,6.5µM*,-26,9.2µM*,3%,8%
Cc1ccc(Cl)cc1Nc1nn2c(=O)c3ccc(C(=O)NC4CCCCC4)cc3nc2s1,·,-28%,·,-19%,3%,·
NC(=O)NNC(=S)Nc1cccc2ccccc12,-1,6%,13,-5%,5%,-2%
Cc1ccn2c(Cc3ccccc3)c(-c3ccccc3)nc2c1,·,18µM*,39,18µM*,·,·
Cc1cc(C)cc(-n2cc(C(=O)O)c(=O)cc2C)c1,-9,-23%,-8,-2%,2%,?
CN(C)S(=O)(=O)c1ccc(C(=O)OCC(=O)NCc2ccco2)cc1,-11,5%,15,31%,60µM*,-14%
COc1cnn(-c2ccc(C)cc2)c(=O)c1SCc1ccccc1,-8,?,-26,-29%,5%,?
Cc1nc(CCNC(=O)c2cccs2)cs1,20,-1%,-16,0%,5%,28%
CCCCCCc1cc2cc(S(=O)(=O)c3ccc(F)cc3)c(=O)oc2cc1O,-16,?,-1,21µM*,0%,-8%
CC(O)C(=O)N/N=C/c1cccc2ccccc12 (stereo unspecified),-2,?,-18,14%,8%,?
CCC1CCCCN1S(=O)(=O)c1ccc(NC(=O)c2cc(=O)c3c(C)cc(C)cc3o2)cc1 (stereo unspecified),·,15µM*,·,-27%,-2%,·
O=C(NCc1ccccc1)c1cc(C2CCCN(C(=O)c3ccc4c(c3)CCO4)C2)on1 (stereo unspecified),·,?,-8,?,·,·
O=C(NCc1cccnc1)c1c(O)c2cccc3c2n(c1=O)CCC3,-4,?,4,?,8%,2%
Fc1ccc(-c2nnc(CN3CCN(c4ncc(C(F)(F)F)cc4Cl)CC3)o2)cc1,-6,15µM*,-17,13µM*,-1%,-20%
